According to PubChem BioAssay AID1159580 (chemical genetic matrix, 2015):
Among all 5,500 compounds or so, about 2,000 (36%) were called active. Another 18% or so got no clear call; they are omitted. Cut-off read from the data, not from the text of the source: active = normalized growth mostly below about 0.91 (no sharp cut-off); inconclusive = no clear call, values can overlap the other calls; inactive = mostly above about 0.92. The list shows a part of the results.

Assay: chemical genetic growth profiling, strain panel (AID 1159580);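 note: tested at 20 µM; growth read once vehicle control cultures reached saturation at 30 °C; 1 = growth at the plate median or of vehicle wells; lower values mean less growth of the strain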
Conditions: growth OD

Measured: normalized growth

Cc1cc(NC(=O)C2=C(O)c3ccccc3S(=O)(=O)N2C)no1
active: S. cerevisiae deletion strains, locus YKL068W, hits give low values 0.924 | S. cerevisiae deletion strains, locus YKL085W, strain MDH1 (second series), hits give low values 0.906 | S. cerevisiae deletion strains, locus YKL085W, strain MDH1, hits give low values 0.906
inactive: S. cerevisiae deletion strains, locus YJR066W, strain TOR1, hits give low values 0.893 | S. cerevisiae deletion strains, locus YKL009W, strain mrt4, hits give low values 0.928 | S. cerevisiae deletion strains, locus YKL160W, strain elf1, hits give low values 0.996 | S. cerevisiae deletion strains, locus YKL190W, strain CNB1, hits give low values 0.976 | S. cerevisiae deletion strains, locus YKR001C, strain vps1, hits give low values 0.973 | S. cerevisiae deletion strains, locus YKR026C, strain gcn3, hits give low values 0.956 | S. cerevisiae deletion strains, locus YKR091W, strain srl3, hits give low values 0.95 | S. cerevisiae deletion strains, locus YLL001W, strain dnm1, hits give low values 0.992 | S. cerevisiae deletion strains, locus YLL026W, hits give low values 0.968 | S. cerevisiae deletion strains, locus YLL041C, strain sdh2, hits give low values 0.96 | S. cerevisiae deletion strains, locus YLR027C, strain aat2, hits give low values 0.975 | S. cerevisiae deletion strains, locus YLR039C, strain RIC1, hits give low values 0.96 | S. cerevisiae deletion strains, locus YLR058C, strain SHM2, hits give low values 0.984 | S. cerevisiae deletion strains, locus YLR102C, strain apc9, hits give low values 0.95 | S. cerevisiae deletion strains, locus YLR113W, strain HOG1, hits give low values 0.929 | S. cerevisiae deletion strains, locus YLR221C, strain rsa3, hits give low values 0.968 | S. cerevisiae deletion strains, locus YLR258W, strain gsy2, hits give low values 0.971 | S. cerevisiae deletion strains, locus YLR262C, strain YPT6 (second series), hits give low values 0.999 | S. cerevisiae deletion strains, locus YLR262C, strain YPT6, hits give low values 0.977 | S. cerevisiae deletion strains, locus YLR268W, strain sec22, hits give low values 0.969 | S. cerevisiae deletion strains, locus YLR320W, strain mms22, hits give low values 0.955 | S. cerevisiae deletion strains, locus YLR330W, strain CHS5, hits give low values 0.962 | S. cerevisiae deletion strains, locus YLR342W, strain FKS1 (second series), hits give low values 1.01 | S. cerevisiae deletion strains, locus YLR342W, strain FKS1, hits give low values 0.975 | S. cerevisiae deletion strains, locus YLR357W, strain rsc2, hits give low values 0.994 | S. cerevisiae deletion strains, locus YLR370C, strain arc18, hits give low values 0.98 | S. cerevisiae deletion strains, locus YLR371W, strain rom2, hits give low values 0.967 | S. cerevisiae deletion strains, locus YLR384C, strain iki3, hits give low values 0.954 | S. cerevisiae deletion strains, locus YLR418C, strain cdc73, hits give low values 0.951 | S. cerevisiae deletion strains, locus YML016C, strain PPZ1, hits give low values 0.987 | S. cerevisiae deletion strains, locus YML032C, strain rad52, hits give low values 0.985 | S. cerevisiae deletion strains, locus YML120C, strain ndi1, hits give low values 0.947 | S. cerevisiae deletion strains, locus YML124C, strain tub3, hits give low values 0.954 | S. cerevisiae deletion strains, locus YMR058W, strain fet3, hits give low values 0.976 | S. cerevisiae deletion strains, locus YMR078C, strain ctf18, hits give low values 0.924 | S. cerevisiae deletion strains, locus YMR125W, strain sto1, hits give low values 0.955 | S. cerevisiae deletion strains, locus YMR129W, hits give low values 0.956 | S. cerevisiae deletion strains, locus YMR205C, strain PFK2, hits give low values 0.989 | S. cerevisiae deletion strains, locus YMR223W, strain ubp8, hits give low values 0.944 | S. cerevisiae deletion strains, locus YMR231W, strain pep5, hits give low values 0.967 | S. cerevisiae deletion strains, locus YMR307W, strain GAS1, hits give low values 0.961 | S. cerevisiae deletion strains, locus YNL067W, strain RPL9B, hits give low values 1.01 | S. cerevisiae deletion strains, locus YNL071W, strain lat1, hits give low values 0.976 | S. cerevisiae deletion strains, locus YNL183C, strain NPR1, hits give low values 0.879 | S. cerevisiae deletion strains, locus YNL209W, strain ssb2, hits give low values 0.96 | S. cerevisiae deletion strains, locus YNL233W, strain BNI4, hits give low values 1.04 | S. cerevisiae deletion strains, locus YNL248C, strain rpa49, hits give low values 0.973 | S. cerevisiae deletion strains, locus YNL250W, strain rad50, hits give low values 0.908 | S. cerevisiae deletion strains, locus YNL271C, strain bni1, hits give low values 0.923 | S. cerevisiae deletion strains, locus YNL298W, strain CLA4, hits give low values 0.923 | S. cerevisiae deletion strains, locus YNL307C, strain MCK1, hits give low values 0.947 | S. cerevisiae deletion strains, locus YNL322C, strain KRE1 (second series), hits give low values 0.953 | S. cerevisiae deletion strains, locus YNL322C, strain KRE1, hits give low values 0.978 | S. cerevisiae deletion strains, locus YNR049C, strain mso1, hits give low values 0.967 | S. cerevisiae deletion strains, locus YNR052C, strain pop2, hits give low values 0.955 | S. cerevisiae deletion strains, locus YOL006C, strain TOP1, hits give low values 1.03 | S. cerevisiae deletion strains, locus YOL012C, strain htz1 1.14 | S. cerevisiae deletion strains, locus YOL147C, strain pex11, hits give low values 0.942 | S. cerevisiae deletion strains, locus YOR001W, strain rrp6, hits give low values 0.997 | S. cerevisiae deletion strains, locus YOR061W, strain CKA2, hits give low values 0.992 | S. cerevisiae deletion strains, locus YOR069W, strain VPS5, hits give low values 0.972 | S. cerevisiae deletion strains, locus YOR070C, strain gyp1, hits give low values 0.971 | S. cerevisiae deletion strains, locus YOR080W, strain dia2, hits give low values 0.974 | S. cerevisiae deletion strains, locus YOR083W, strain WHI5, hits give low values 0.964 | S. cerevisiae deletion strains, locus YOR106W, strain vam3, hits give low values 0.996 | S. cerevisiae deletion strains, locus YOR136W, strain idh2, hits give low values 0.978 | S. cerevisiae deletion strains, locus YOR144C, strain elg1, hits give low values 0.956 | S. cerevisiae deletion strains, locus YOR184W, strain ser1, hits give low values 0.945 | S. cerevisiae deletion strains, locus YOR231W, strain MKK1, hits give low values 0.993 | S. cerevisiae deletion strains, locus YOR265W, strain rbl2, hits give low values 0.966 | S. cerevisiae deletion strains, locus YOR270C, strain vph1, hits give low values 0.969 | S. cerevisiae deletion strains, locus YOR290C, strain snf2, hits give low values 0.977 | S. cerevisiae deletion strains, locus YOR316C, strain cot1, hits give low values 0.94 | S. cerevisiae deletion strains, locus YPL051W, strain arl3, hits give low values 0.989 | S. cerevisiae deletion strains, locus YPL078C, strain atp4, hits give low values 0.981 | S. cerevisiae deletion strains, locus YPL106C, strain sse1, hits give low values 0.954 | S. cerevisiae deletion strains, locus YPL240C, strain hsp82, hits give low values 0.973 | S. cerevisiae deletion strains, locus YPL256C, strain CLN2, hits give low values 0.905 | S. cerevisiae deletion strains, locus YPR119W, strain clb2, hits give low values 0.945 | S. cerevisiae deletion strains, locus YPR141C, strain kar3, hits give low values 0.919 | S. cerevisiae deletion strains, locus YPR163C, strain tif3, hits give low values 0.931 | S. cerevisiae deletion strains, locus YPR167C, strain met16, hits give low values 0.943 | S. cerevisiae deletion strains, strain wtn01, hits give low values 0.961 | S. cerevisiae strains, strain wild type, hits give low values 0.983
